Reference: PubChem BioAssay AID1159580 (chemical genetic matrix, 2015)
Among all 5,500 compounds or so, about 2,000 (36%) were called active. Another 18% or so got no clear call; they are omitted. Rule as the data show it: active = normalized growth mostly below about 0.91 (no sharp cut-off); inconclusive = no clear call, values can overlap the other calls; inactive = mostly above about 0.92. The list shows a part of the results.

Test: chemical genetic growth profiling, strain panel (AID 1159580);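 also: tested at 20 µM; growth read once vehicle control cultures reached saturation at 30 °C; 1 = growth at the plate median or of vehicle wells; lower values mean less growth of the strain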
Conditions: growth OD

Measured: normalized growth

CCOC(N)=O
inactive: S. cerevisiae deletion strains, locus YJR075W, strain HOC1, active compounds read low 1.01 | S. cerevisiae deletion strains, locus YKL009W, strain mrt4, active compounds read low 1.02 | S. cerevisiae deletion strains, locus YKL068W, active compounds read low 1.01 | S. cerevisiae deletion strains, locus YKL085W, strain MDH1 (second series), active compounds read low 1 | S. cerevisiae deletion strains, locus YKL085W, strain MDH1, active compounds read low 1 | S. cerevisiae deletion strains, locus YKL160W, strain elf1, active compounds read low 0.994 | S. cerevisiae deletion strains, locus YKL190W, strain CNB1, active compounds read low 1 | S. cerevisiae deletion strains, locus YKR001C, strain vps1, active compounds read low 1.01 | S. cerevisiae deletion strains, locus YKR026C, strain gcn3, active compounds read low 0.992 | S. cerevisiae deletion strains, locus YKR091W, strain srl3, active compounds read low 0.992 | S. cerevisiae deletion strains, locus YLL001W, strain dnm1, active compounds read low 1.01 | S. cerevisiae deletion strains, locus YLL026W, active compounds read low 0.998 | S. cerevisiae deletion strains, locus YLL041C, strain sdh2, active compounds read low 0.995 | S. cerevisiae deletion strains, locus YLR027C, strain aat2, active compounds read low 0.996 | S. cerevisiae deletion strains, locus YLR039C, strain RIC1, active compounds read low 1.01 | S. cerevisiae deletion strains, locus YLR058C, strain SHM2, active compounds read low 1 | S. cerevisiae deletion strains, locus YLR102C, strain apc9, active compounds read low 1.02 | S. cerevisiae deletion strains, locus YLR113W, strain HOG1, active compounds read low 0.989 | S. cerevisiae deletion strains, locus YLR221C, strain rsa3, active compounds read low 0.992 | S. cerevisiae deletion strains, locus YLR258W, strain gsy2, active compounds read low 0.99 | S. cerevisiae deletion strains, locus YLR262C, strain YPT6 (second series), active compounds read low 0.998 | S. cerevisiae deletion strains, locus YLR262C, strain YPT6, active compounds read low 0.977 | S. cerevisiae deletion strains, locus YLR268W, strain sec22, active compounds read low 1 | S. cerevisiae deletion strains, locus YLR320W, strain mms22, active compounds read low 0.988 | S. cerevisiae deletion strains, locus YLR330W, strain CHS5, active compounds read low 1.01 | S. cerevisiae deletion strains, locus YLR342W, strain FKS1 (second series), active compounds read low 1.04 | S. cerevisiae deletion strains, locus YLR342W, strain FKS1, active compounds read low 0.987 | S. cerevisiae deletion strains, locus YLR357W, strain rsc2, active compounds read low 0.97 | S. cerevisiae deletion strains, locus YLR370C, strain arc18, active compounds read low 0.995 | S. cerevisiae deletion strains, locus YLR371W, strain rom2, active compounds read low 1.02 | S. cerevisiae deletion strains, locus YLR384C, strain iki3, active compounds read low 0.999 | S. cerevisiae deletion strains, locus YLR418C, strain cdc73, active compounds read low 0.996 | S. cerevisiae deletion strains, locus YML016C, strain PPZ1, active compounds read low 0.997 | S. cerevisiae deletion strains, locus YML032C, strain rad52, active compounds read low 1.02 | S. cerevisiae deletion strains, locus YML120C, strain ndi1, active compounds read low 1.02 | S. cerevisiae deletion strains, locus YML124C, strain tub3, active compounds read low 0.995 | S. cerevisiae deletion strains, locus YMR058W, strain fet3, active compounds read low 1 | S. cerevisiae deletion strains, locus YMR078C, strain ctf18, active compounds read low 1.01 | S. cerevisiae deletion strains, locus YMR125W, strain sto1, active compounds read low 0.986 | S. cerevisiae deletion strains, locus YMR129W, active compounds read low 1 | S. cerevisiae deletion strains, locus YMR205C, strain PFK2, active compounds read low 0.982 | S. cerevisiae deletion strains, locus YMR223W, strain ubp8, active compounds read low 1.02 | S. cerevisiae deletion strains, locus YMR231W, strain pep5, active compounds read low 0.995 | S. cerevisiae deletion strains, locus YMR263W, strain SAP30, active compounds read low 0.998 | S. cerevisiae deletion strains, locus YMR307W, strain GAS1, active compounds read low 1.02 | S. cerevisiae deletion strains, locus YNL067W, strain RPL9B, active compounds read low 0.999 | S. cerevisiae deletion strains, locus YNL071W, strain lat1, active compounds read low 1.01 | S. cerevisiae deletion strains, locus YNL128W, strain TEP1, active compounds read low 1.01 | S. cerevisiae deletion strains, locus YNL153C, strain GIM3, active compounds read low 0.995 | S. cerevisiae deletion strains, locus YNL183C, strain NPR1, active compounds read low 0.925 | S. cerevisiae deletion strains, locus YNL209W, strain ssb2, active compounds read low 1 | S. cerevisiae deletion strains, locus YNL233W, strain BNI4, active compounds read low 1 | S. cerevisiae deletion strains, locus YNL248C, strain rpa49, active compounds read low 1 | S. cerevisiae deletion strains, locus YNL250W, strain rad50, active compounds read low 1.02 | S. cerevisiae deletion strains, locus YNL271C, strain bni1, active compounds read low 1.02 | S. cerevisiae deletion strains, locus YNL298W, strain CLA4, active compounds read low 1.02 | S. cerevisiae deletion strains, locus YNL307C, strain MCK1, active compounds read low 1.01 | S. cerevisiae deletion strains, locus YNL322C, strain KRE1 (second series), active compounds read low 0.994 | S. cerevisiae deletion strains, locus YNL322C, strain KRE1, active compounds read low 1 | S. cerevisiae deletion strains, locus YNR049C, strain mso1, active compounds read low 1.01 | S. cerevisiae deletion strains, locus YNR052C, strain pop2, active compounds read low 1.01 | S. cerevisiae deletion strains, locus YOL006C, strain TOP1, active compounds read low 1 | S. cerevisiae deletion strains, locus YOL012C, strain htz1 1.41 | S. cerevisiae deletion strains, locus YOL147C, strain pex11, active compounds read low 1.01 | S. cerevisiae deletion strains, locus YOR001W, strain rrp6, active compounds read low 0.994 | S. cerevisiae deletion strains, locus YOR061W, strain CKA2, active compounds read low 1 | S. cerevisiae deletion strains, locus YOR069W, strain VPS5, active compounds read low 1 | S. cerevisiae deletion strains, locus YOR070C, strain gyp1, active compounds read low 0.991 | S. cerevisiae deletion strains, locus YOR080W, strain dia2, active compounds read low 0.994 | S. cerevisiae deletion strains, locus YOR083W, strain WHI5, active compounds read low 1 | S. cerevisiae deletion strains, locus YOR106W, strain vam3, active compounds read low 0.998 | S. cerevisiae deletion strains, locus YOR136W, strain idh2, active compounds read low 1.01 | S. cerevisiae deletion strains, locus YOR144C, strain elg1, active compounds read low 1.01 | S. cerevisiae deletion strains, locus YOR184W, strain ser1, active compounds read low 1.01 | S. cerevisiae deletion strains, locus YOR231W, strain MKK1, active compounds read low 1 | S. cerevisiae deletion strains, locus YOR265W, strain rbl2, active compounds read low 0.986 | S. cerevisiae deletion strains, locus YOR270C, strain vph1, active compounds read low 1 | S. cerevisiae deletion strains, locus YOR290C, strain snf2, active compounds read low 0.997 | S. cerevisiae deletion strains, locus YOR316C, strain cot1, active compounds read low 1.02 | S. cerevisiae deletion strains, locus YPL051W, strain arl3, active compounds read low 1 | S. cerevisiae deletion strains, locus YPL055C, strain LGE1, active compounds read low 0.976 | S. cerevisiae deletion strains, locus YPL078C, strain atp4, active compounds read low 0.989 | S. cerevisiae deletion strains, locus YPL106C, strain sse1, active compounds read low 0.969 | S. cerevisiae deletion strains, locus YPL240C, strain hsp82, active compounds read low 0.995 | S. cerevisiae deletion strains, locus YPL241C, strain CIN2, active compounds read low 0.992 | S. cerevisiae deletion strains, locus YPL256C, strain CLN2, active compounds read low 0.987 | S. cerevisiae deletion strains, locus YPR119W, strain clb2, active compounds read low 1.01 | S. cerevisiae deletion strains, locus YPR141C, strain kar3, active compounds read low 1.01 | S. cerevisiae deletion strains, locus YPR163C, strain tif3, active compounds read low 1.01 | S. cerevisiae deletion strains, locus YPR167C, strain met16, active compounds read low 1.01 | S. cerevisiae deletion strains, strain wtn01, active compounds read low 1 | S. cerevisiae strains, strain wild type, active compounds read low 1.01
